Bioassay records (PubChem BioAssay)
HT1080 IDH1KD tx – qHTS for induction of synthetic lethality in tumor cells producing 2HG: qHTS for the HT-1080-IDH1KD cell line. HT-1080 IDH1 knockdown viability, ATP luminescence, 48 h. Potency, µM (titrated, usually from 46.1 µM), inactives show at the top dose activity, negative = toxicity, hits mostly cytotoxic. 2% of 360,000 active. AID 686971, 2013;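 also: potency is read from the fitted curve at half-maximal effect; 0% = DMSO wells and -100% = cell-free medium wells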
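Using the IDH1-knockdown HT-1080 line run in the same batch and compound series as the NT line, viability after 48 h at 37 °C was determined by CellTiter-Glo luminescence and expressed as % activity.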
TDP1 cell noCPT – qHTS for Inhibitors of human tyrosyl-DNA phosphodiesterase 1 (TDP1): qHTS in cells in absence of CPT; DT40 Tdp1-/- hTDP1 cells, no CPT, ATP luminescence, 48 h; Potency, µM (top dose mostly 46.2 µM), without a hit: top-dose activity change, negative = growth inhibition, hits mostly inhibitors; 15% of 420,000 active; AID 686978, 2013; also: potency is read from the fitted curve at half-maximal effect; nearly all actives have a fitted effect of over 55% in size
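Growth of hTDP1-complemented DT40 Tdp1-knockout cells is measured by ATP luminescence after at least 48 hr compound exposure at 37 °C, with DMSO substituting for the 20 nM CPT used in the parallel screen.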
HT1080NT lethal – qHTS for induction of synthetic lethality in tumor cells producing 2HG: qHTS for the HT-1080-NT fibrosarcoma cell line; HT-1080-NT fibrosarcoma viability, CellTiter-Glo ATP luminescence, 48 h; 1.6% of 360,000 active; Potency, µM (top dose mostly 46.1 µM), inactives show at the highest dose activity, negative = less viability, most hits filed as cytotoxic;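 also: NT is the 2HG producing partner of a matched IDH1 knockdown line; potency is read from the fitted curve at half-maximal effect; 0% = DMSO-treated cells and -100% = media-only wells without cells; nearly all actives have a fitted effect of over 55% in size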
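Toxicity toward the 2HG-producing NT line was scored as %Activity, normalised to DMSO and no-cell wells, from CellTiter-Glo luminescence after 48 hours' treatment.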
IL1B secr inh – qHTS for Inhibitors of Inflammasome Signaling: IL-1-beta AlphaLISA Primary Screen. THP-1 LPS/ATP IL-1B secretion, AlphaLISA, 16 h; hits give low values. activity change, % at 57.5 µM. 4.7% of 360,000 active. AID 743279, 2014; in the data active = activity change below about -50%; inconclusive = mostly about -30% to -49%
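THP-1 cells pretreated 1 hr with compounds (up to 57.5 uM final), then stimulated with LPS (250 ng/mL final) plus ATP (1.25 mM final); secreted IL-1B measured by AlphaLISA after 16 hr, decreased signal indicating inhibition.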
TDP1 cell CPT – qHTS for Inhibitors of human tyrosyl-DNA phosphodiesterase 1 (TDP1): qHTS in cells in presence of CPT; chicken DT40 Tdp1-/-;hTDP1 cells + 20 nM CPT, ATP luminescence, 48 h; Potency, µM (top dose mostly 46.2 µM), for inactives: top-dose activity change, negative = growth inhibition, usual class: inhibitors; 12% of 420,000 active; also: potency is read from the fitted curve at half-maximal effect; nearly all actives have a fitted effect of over 55% in size
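Chicken DT40 Tdp1-/- cells complemented with human TDP1, 400 cells/well, exposed to compounds plus 20 nM camptothecin for at least 48 h at 37 C; viability read as ATP content by CellTiter-Glo luminescence.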
Numbers without * were called inactive; ? = inconclusive; · = not tested or not shown. This is a sample that favours compounds with a hit; in the whole collection about 19% have one here. Unless noted, calls follow the shape of the dose curve; as a rule, active = well fitted curve in the direction sought with a large enough effect; inconclusive = small, poorly fitted or top-dose-only effect, or another doubt; inactive = no such curve, though single readings can be large; an effect the other way counts as inactive or inconclusive. Unless noted, % is scaled to controls: 0 for no effect and ±100 for the full control effect.

SMILES | HT1080 IDH1KD tx | TDP1 cell noCPT | HT1080NT lethal | IL1B secr inh | TDP1 cell CPT
CC(=O)N1CCN(C(=O)CCNS(=O)(=O)c2ccc(Br)cc2)CC1 | 1.4% | -6.5% | 7.3% | -4.5 | -29.0%
COc1ccc2cc(C(=O)NCc3ccccc3CN3CCCC3)ccc2c1 | -21.5% | ? | -14.0% | -67.7* | ?
Cc1ccc(-n2nc3c(=O)n(C(C)C(=O)NCCC4=CCCCC4)nc(C)c3c2C)cc1 (stereo not drawn) | -11.5% | ? | -0.9% | -1.3 | ?
NC(=O)c1cccc(-c2cc(Nc3ccc(OC(F)(F)F)cc3)ncn2)c1 | -3.3% | 14.6µM* | -3.3% | -14.8 | ?
Cc1ccc(NC(=O)CSCC(=O)N2CCN(Cc3ccc4c(c3)OCO4)CC2)cc1 | -1.3% | -1.0% | 1.1% | -11.7 | -12.9%
COc1ccc(-c2nc(N)nc(C)c2-c2ccc(Cl)cc2)c(O)c1 | -1.6% | -16.6% | -3.9% | 36.6 | -32.8%
O=S(=O)(c1cccs1)N1CCN(Cc2cccc(F)c2)CC1 | 10.2% | 2.6% | 4.2% | 5.7 | -23.6%
CC(NC(=O)COC(=O)c1ccccc1SCC(=O)N1CCCC1)c1ccccc1 (stereo not drawn) | 1.5% | 1.7% | 0.6% | 3.9 | -4.5%
CC(C)NC(=O)c1ccccc1NC(=O)c1nsc2ccccc12 | · | -13.2% | · | · | -7.1%
Cc1c(C)n2c(SCC(=O)N3CCN(c4ccccc4)CC3)nnc2[nH]c1=O | 2.8% | 22.6% | 4.5% | 2.6 | -22.4%
O=C1C2CC=CCC2C(=O)N1c1ccc(NCCc2cccc(F)c2)c([N+](=O)[O-])c1 (stereo not drawn) | -1.0% | 11.6µM* | 1.2% | 7.4 | ?
COc1ccc(C(=O)N/N=C/c2cccnc2)cc1 | 8.0% | 7.3% | 2.8% | 11.5 | 1.3%
Cc1cc(Cl)ccc1NC(=S)N1CCN(Cc2ccc3c(c2)OCO3)CC1 | -10.5% | ? | -9.6% | 22.1 | ?
OC(c1ccc(F)c(F)c1)c1ncc(-c2cccc(F)c2)[nH]1 (stereo not drawn) | -2.6% | -18.7% | -4.8% | 0.1 | ?
COc1ccc(C(=O)C2CCCN(C(=O)C3=CCCC3)C2)c(C)c1 (stereo not drawn) | -10.4% | 23.1µM* | -3.6% | -7.7 | ?
Cc1cccc(NC(=O)CNC(=O)COc2ccc(-c3ccc(C#N)cc3)cc2)c1C | -4.1% | 13µM* | -4.3% | 5.3 | -22.5%
CCc1ccc2[nH]c(=O)c(CN(Cc3ccccc3)Cc3nnnn3Cc3ccco3)cc2c1 | ? | 16.4µM* | -22.6% | -54.1* | ?
COc1ccc(N=N/C(=C\O)C(=O)c2cccs2)cc1 | -6.2% | ? | -0.4% | -80.7* | 0.2%
O=C(O)CSCC(=O)N1CCCN(c2ccc(C(F)(F)F)cn2)CC1 | 6.1% | 0.8% | 3.0% | 27.0 | 15.9%
OC1(c2ccc(Cl)cc2)CN(c2ccccc2)C2=[N+]1CCS2 (stereo not drawn) | ? | ? | -29.5% | -77.7* | -29.6%
COc1ccc(/C=C(/NC(=O)c2ccc([N+](=O)[O-])cc2)C(=O)NCCCN(C)C)cc1 | 0.1% | -7.4% | -0.4% | -1.1 | 3.7%
O=Cc1c(Cl)nc2ccccn2c1=O | ? | 16.4µM* | ? | -99.1* | 18.4µM*
Cc1nnc(SCC(=O)Nc2cc(-c3cc(C)c(C)cc3C)nn2-c2ccccc2)s1 | -22.0% | 11.6µM* | -13.0% | -11.0 | 20.6µM*
CCOc1cc(CNCCCN2CCOCC2)cc(Br)c1OCc1ccccc1Cl | 8.2µM* | 4.61µM* | 7.31µM* | -101.3* | 3.66µM*
O=C(Nc1ccccc1)OC1CCCCc2cccnc21 (stereo not drawn) | -6.0% | ? | 2.4% | -11.5 | 5.9%
SMILES | HT1080 IDH1KD tx | TDP1 cell noCPT | HT1080NT lethal | IL1B secr inh | TDP1 cell CPT
CCCc1c(Cc2cccc(F)c2)ncn1Cc1cccc(-c2ccccc2)c1 | ? | 3.66µM* | ? | · | 3.26µM*
O=C(NC(=S)N1CCN(Cc2ccc3c(c2)OCO3)CC1)c1ccc(Cl)cc1 | -22.0% | 20.6µM* | -22.2% | -12.5 | ?
COc1ccc(NS(=O)(=O)c2cccc(NC(=O)c3ccc(S(=O)(=O)N4CCCCCC4)cc3)c2)cc1 | ? | 2.59µM* | ? | -3.2 | 3.66µM*
COc1ccc(Cc2c(C(C)(C)C)nc3c(C)cc(Br)cn23)c(C)c1 | -28.1% | 23.1µM* | -19.5% | 0.0 | 18.4µM*
CC(C)(C)C(C(=O)n1cccc1C#N)c1ccccc1 (stereo not drawn) | 8.7% | -16.2% | 3.2% | 34.4 | ?
O=C(NCC1OCCc2ccccc21)c1ccc(NC(=O)c2ccc(Cl)cc2)cc1 (stereo not drawn) | ? | 16.4µM* | 20.6µM* | -4.8 | 23.1µM*
CCOc1ccc(S(=O)(=O)n2cnc3cc(C)c(C)cc32)cc1 | ? | 8.2µM* | ? | -18.6 | ?
COCCn1nnnc1CN1CCSCC1 | 4.6% | -0.6% | 12.4% | 1.3 | -11.9%
CCN(CC)C(=O)C1CCCN(c2ncnc3c2nc2n3CCCCC2)C1 (stereo not drawn) | · | ? | · | · | -23.3%
CCCCCCN1C[C@@H](O)[C@H](n2cc(C3CC3)nn2)C[C@@H]1c1ccc(Cl)cc1 | ? | ? | -26.7% | 15.6 | 25.9µM*
COc1cc2cnc(-c3ccccc3)c(-c3ccc(C(F)(F)F)cc3)c2cc1OC | 6.7% | ? | 0.8% | 20.2 | ?
Cc1cc(C)cc(NC(=O)NCCc2c(C)nn(C)c2C)c1 | · | -23.6% | · | · | -11.7%
COc1ccc(Cc2c(C(C)(C)C)nc3cc(C)c(Br)c(C)n23)c(C)c1 | ? | ? | -19.7% | 59.9 | -21.1%
CCN(c1cccc(C)c1)S(=O)(=O)c1ccc2c(c1)N(C(C)=O)CCS2 | -4.0% | -18.9% | 2.9% | 50.6 | ?
COc1ccc2cc(CN(Cc3cccs3)Cc3nnnn3Cc3ccccc3)c(=O)[nH]c2c1 | 1.3% | ? | -0.9% | -0.7 | ?
Cc1cc(NC(=O)c2cccc(C(=O)Nc3cc(C)on3)n2)no1 | -25.0% | 0.651µM* | -15.8% | 0.0 | 0.184µM*
O=c1cnn(-c2ccccc2)c(-c2ccccc2)c1 | ? | 18.4µM* | ? | 5.9 | ?
Cc1ccc(C)n1-c1ccc(C(=O)/C=C/N(C)C)cc1 | ? | ? | ? | -86.6* | ?
COc1ccc(N(CC(=O)NCCc2ccccc2)S(=O)(=O)c2ccc(OC)c(OC)c2)cc1 | · | -28.0% | · | · | -15.4%
CCOc1cc(C(=S)N2CCOCC2)ccc1OS(=O)(=O)c1ccc(NC(C)=O)cc1 | -1.5% | 16.4µM* | -2.3% | -52.8* | 10.3µM*
